This is part of a sample that, as a whole, favours compounds with a hit. Of some 83,000 tested, about 20% had one in any assay.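 Activity criterion: percent growth below 10, measured after cells in 96-well plates were exposed to a single compound concentration for 48 hours.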 A number with no mark means an inactive call. The source made the active and inactive calls.
Each molecule was assayed on OVCAR-3 ovarian (assay: NCI-60 one-dose screen, 48 h (100 = growth as untreated, 0 = no growth, -100 = all killed)). Conditions: 10 µM.
Description: Growth inhibition of the OVCAR-3 human tumor cell line is measured as a screen for anti-cancer activity. Cells are grown in 96 well plates and exposed to the test compound for 48 hours. Compounds are tested at a single concentration, which is 10^-5 M for most compounds. The reported endpoint is percent growth (GI% or GIPRCNT), where numbers from 0 - 100% represent growth inhibition, and numbers from -100% - 0 represent cell death. For example, a value of 40 represents 60% growth inhibition. A value of 0 means no net growth occurred over the course of the experiment. A value of -40 indicates 40% of cells at the beginning of the experiment died by the end of the experiment. A value of -100 means all cells are dead at the end of the experiment.
NCI-60 Human Tumor Cell Lines Screen was performed using the standard one-dose NCI protocol, which is described in more detail at https://dtp.cancer.gov/discovery_development/nci-60/default.htm.
Compounds with GIPRCNT values below 10 were considered active. Activity score was based on GIPRCNT using the following formula: […]
Score is 0 for GIPRCNT values of 100 or above, 50 for GIPRCNT values of 0, and 100 for GIPRCNT values of -100.

SMILES | growth
FC(F)(F)c1ccc(-c2cnc(Cl)nc2N2CCC3(CC2)OCCO3)cc1 | 96%
ClCC#CCSc1ncnc2c1ncn2CC#CCCl | -27.5% (active)
O=C(C[P+](c1ccccc1)(c1ccccc1)c1ccccc1)C[P+](c1ccccc1)(c1ccccc1)c1ccccc1 | -92.9% (active)
CO/N=C(/C(=O)NC1C(=O)N2C(C(=O)O)=C(COC(N)=O)CSC12)c1ccco1 (stereo not given) | 122%
N=C(N)c1ccc(-c2ccc(-c3cccs3)s2)s1 | -89.2% (active)
COc1cc(Nc2ccnc(NCCCNc3ccnc4cc(Cl)ccc34)n2)cc(OC)c1 | -58.3% (active)
Cn1c(C(N)=O)cc2c1-c1nc(Nc3ccccc3)ncc1CCC2 | 63.5%
COc1ccc(Nc2ncnc3c2c(SC)nn3-c2ccccc2)cc1 | 99.1%
COc1cccc(-c2cc(-c3cccc(NS(C)(=O)=O)c3)nc(N)c2C#N)c1O | -16% (active)
COc1cc(-c2cc(C(=O)N3CCN(C(=O)c4ccccc4NCc4ccco4)CC3)nc3cc(-c4ccccc4)nn23)cc(OC)c1OC | -37.8% (active)
CCOC(=O)N1C/C(=C/c2ccc(OC)cc2)C(=O)/C(=C/c2ccc(OC)cc2)C1 | 0.817% (active)
CN(Cc1ccccc1)Cc1ccc([N+](=O)[O-])cc1I | 98.9%
CCOC(=O)N1C=CC2C=CC1C1C=CC=CC2N1C(=O)OCC (stereo not given) | 100%
O=C1C(=O)c2ccccc2C(O)=C1CCCc1ccc(C2CCCCCC2)cc1 | 51.5%
Cc1ccc(NC(=O)Nc2nc3ccccc3s2)cc1NC(=O)Nc1nc2ccccc2s1 | 96.2%
O=C(Nc1cccc(-n2cc(-c3ccncc3)c(-c3ccc(O)c(Cl)c3)n2)c1)c1cccc(C(F)(F)F)c1 | 45.1%
COc1ccc(N=C2C(=Nc3ccc(OC)cc3)N(c3ccc(N(C)C)cc3)C(=S)N2c2ccc(OC)cc2)cc1 | 106%
O=C(Nc1cccc(-n2cc(-c3ccncc3)c(-c3ccc(O)c(Cl)c3)n2)c1)Nc1ccc(Cl)c(Cl)c1 | -16.5% (active)
N#Cc1cc(-c2cc3ccccc3o2)oc1N | -7.74% (active)
O=S(=O)(NCCNc1nccc(-c2c(-c3ccc(F)cc3)nc3sccn23)n1)c1ccc2ccccc2c1 | 87.9%

SMILES | growth
CCC(=O)N1C/C(=C/c2ccc(OC)cc2)C(=O)/C(=C/c2ccc(OC)cc2)C1 | -6.54% (active)
N#Cc1ncc(-c2ccc(C(F)(F)F)cc2)c(NCc2cc(C(F)(F)F)cc(C(F)(F)F)c2)n1 | 11.4%
COc1cc(/C=C2\Oc3cc(OCC(=O)c4ccccc4)ccc3C2=O)cc(OC)c1OC | 110%
COc1ccc(-c2cc(/C=C3\C(=O)Nc4ccc(OC)cc43)[nH]n2)cc1 | 2.64% (active)
COc1ccc(-c2nc(-c3nc4cc(Cl)c(F)cc4[nH]3)c3ccccn23)cc1 | 81.3%
COc1ccc(-c2nn(-c3cccc(NC(=O)c4ccc(Cl)c(Cl)c4)c3)cc2-c2ccncc2)cc1Cl | 81.9%
CC(=O)c1nc2ccccc2n1CCNC(N)=O | 82.7%
Nc1ncnc2[nH]c(=O)[nH]c12 | 98.4%
COc1ccc(Cl)cc1-n1nnc(-c2nc3ccccc3[nH]2)c1N | 86.7%
COc1ccc2c(c1)nc(N)c1c3cccnc3cn21 | 20.4%
CCN(CC)CCSCCN(CC)CC | 108%
O=[N+]([O-])c1ccc(Oc2cc(Cl)c(Cl)cc2Cl)c(C(F)(F)F)c1 | 105%
COc1cc2c(cc1OC)N(CCO)C1=C(C(=O)OC1)C2c1ccc(Cl)c(Cl)c1 (stereo not given) | 112%
O=C(Cc1csc2nc(-c3ccc(Cl)cc3)cn12)N/N=C/c1ccccc1O | 13.9%
COc1cc(-c2cc(/C=C3\C(=O)Nc4cc(Cl)ccc43)[nH]n2)cc(OC)c1OC | 40.6%
COc1cc(-c2cc(/C=C/C(=O)c3ccc(Cl)c(Cl)c3)[nH]n2)cc(OC)c1OC | 86.5%
N#Cc1ncc(-c2cc(F)c(F)c(F)c2)c(NC2CCCCCC2)n1 | 100%
Cn1c([N+](=O)[O-])cnc1/C=C1\Oc2ccccc2C1=O | -21% (active)
Cc1cs/c(=N\NC(=O)c2cc(-c3cc4ccccc4o3)nn2-c2ccccc2)n1-c1ccccc1 | 67%
COc1ccc(OC)c(/C=C/c2nc(SCc3ccccc3)n(-c3ccc(Cl)cc3)n2)c1 | 17.3%

From PubChem BioAssay (NCI)
